According to PubChem BioAssay (NCATS):
Records with an inconclusive call do not appear. Calls of active or inactive are those of the source. Calls come from the whole dose curve; as a rule, active = well fitted cell-killing curve with a large enough effect; inconclusive = small, poorly fitted or top-dose-only effect; inactive = flat fitted curve, though single readings scatter.

Experiments:
[1] = Cell Viability - LYMP2-009 (AID 968); details: LYMP2-009 lymphoblastoid cell viability; series mostly up to 92.2 µM; note: nearly all actives have a fitted effect of over 55% in size
[2] = Cell Viability - LYMP2-011 (AID 969); details: LYMP2-011 lymphoblastoid cells viability; series mostly up to 92.2 µM; note: nearly all actives have a fitted effect of over 60% in size
In short: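 Acute toxicity is scored as a concentration-dependent drop in intracellular ATP of a human lymphoblastoid line after 24 hr treatment. Values are AC50s modeled with the Hill equation.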

[3] = Cell Viability - LYMP2-013 (AID 970); details: LYMP2-013 lymphoblastoid cells viability; series mostly up to 92.2 µM; note: nearly all actives have a fitted effect of over 55% in size
In short: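 Acute toxicity was measured in human lymphoblastoid cells (2500/well) exposed to compound titrations for 24 hr, with ATP luminescence (CellTiter-Glo) as read-out and AC50 fitted by Hill equation.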

[4] = Cell Viability - LYMP2-015 (AID 971); details: LYMP2-015 lymphoblastoid cell viability; series mostly up to 92.2 µM; note: nearly all actives have a fitted effect of over 55% in size
In short: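 Acute toxicity was scored as a concentration-dependent drop in intracellular ATP in lymphoblastoid cells after 24 hr compound exposure in complete medium. Detection used CellTiter-Glo luciferase luminescence.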

[5] = Cell Viability - LYMP2-017 (AID 972); details: LYMP2-017 lymphoblastoid cell viability; series mostly up to 92.2 µM;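 note: cells exposed to compound for 24 hours at 37 °C; nearly all actives have a fitted effect of over 55% in size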
In short: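 Steps: plate 2500 lymphoblastoid cells per well; incubate 5 hr at 37 C; add compound across a concentration series and incubate 24 hr at 37 C; add CellTiter-Glo and read luminescence after 30 min at room temperature; fit Hill curves for AC50.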

[6] = Cell Viability - LYMP2-023 (AID 975); details: LYMP2-023 lymphoblastoid cell viability; series mostly up to 92.2 µM
In short: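 Concentration-dependent drop in intracellular ATP measures acute cytotoxicity in a human lymphoblastoid line treated for 24 hours in complete culture medium. AC50 values are taken from Hill-equation fits of qHTS data.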

[7] = Cell Viability - LYMP2-002 (AID 977); details: LYMP2-002 lymphoblastoid cell viability, qHTS; series mostly up to 92.2 µM
In short: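 Luminescent ATP readout (CellTiter-Glo, 30 min room temperature) after 24 h compound exposure at 37 C of a human lymphoblastoid line, 2500 cells/well. AC50 values derived by standard Hill fitting of qHTS concentration-response data.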

[8] = Cell Viability - LYMP2-006 (AID 978); details: LYMP2-006 lymphoblastoid cell viability, qHTS; series mostly up to 92.2 µM; note: nearly all actives have a fitted effect of over 60% in size
In short: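 Cells are seeded at 2500 per well and rested 5 hr at 37 C. Compounds are added across a concentration series for 24 hr at 37 C, after which ATP is quantified by luciferase luminescence.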

[9] = Cell Viability - LYMP2-008 (AID 980); details: LYMP2-008 lymphoblastoid cell viability, qHTS; series mostly up to 92.2 µM; note: nearly all actives have a fitted effect of over 60% in size
In short: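 Acute cytotoxicity is scored as concentration-dependent loss of cellular ATP in a human lymphoblastoid line after 24 hr treatment at 37 C. ATP is quantified by luciferase luminescence.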

[10] = Cell Viability - LYMP2-010 (AID 981); details: LYMP2-010 lymphoblastoid cell viability, qHTS; series mostly up to 92.2 µM
In short: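 Acute toxicity is scored as a concentration-dependent loss of cellular ATP in human lymphoblastoid cells after 24 hr compound exposure in complete medium. Tetraoctylammonium bromide is the positive control.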

[11] = Cell Viability - LYMP1-002 - Assay at 40 hr (AID 994); details: LYMP1-002 lymphoblastoid cell viability; series mostly up to 92.2 µM; note: nearly all actives have a fitted effect of over 60% in size
In short: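 Viability in the human lymphoblastoid line was measured as intracellular ATP via CellTiter-Glo after 40 hr compound exposure. Tetraoctylammonium bromide served as positive control.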

Measured: Potency

O=C(O)c1cc(N=Nc2ccc([N+](=O)[O-])cc2)ccc1O
inactive: all assays above
